Reference: PubChem BioAssay AID1159580 (chemical genetic matrix, 2015)
About 2,000 (36%) of roughly 5,500 compounds were called active. About 18% were inconclusive and are not listed. Cut-off read from the data, not from the text of the source: active = normalized growth mostly below about 0.91 (no sharp cut-off); inconclusive = no clear call, values can overlap the other calls; inactive = mostly above about 0.92. The list shows a part of the results.

Experiment: chemical genetic growth profiling, strain panel (AID 1159580);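 note: tested at 20 µM; growth read once vehicle control cultures reached saturation at 30 °C; 1 = growth at the plate median or of vehicle wells; lower values mean less growth of the strain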
Settings: S. cerevisiae deletion strains, growth OD
[1] = locus YAL013W, strain DEP1, stronger effect = lower value
[2] = locus YBR021W, strain FUR4, stronger effect = lower value
[3] = locus YBR229C, strain ROT2, stronger effect = lower value
[4] = locus YCL029C, strain bik1, stronger effect = lower value
[5] = locus YDL035C, strain GPR1, stronger effect = lower value
[6] = locus YDL074C, strain BRE1, stronger effect = lower value
[7] = locus YDL101C, strain DUN1, stronger effect = lower value
[8] = locus YDL134C, strain PPH21, stronger effect = lower value
[9] = locus YDL185W, strain tfp1, stronger effect = lower value
[10] = locus YDL192W, strain arf1, stronger effect = lower value
[11] = locus YDR101C, strain arx1, stronger effect = lower value
[12] = locus YDR150W, strain NUM1, stronger effect = lower value
[13] = locus YDR162C, strain NBP2, stronger effect = lower value
[14] = locus YDR318W, strain mcm21, stronger effect = lower value
[15] = locus YDR388W, stronger effect = lower value
[16] = locus YDR502C, strain sam2, stronger effect = lower value
[17] = locus YEL061C, strain CIN8, stronger effect = lower value
[18] = locus YER110C, stronger effect = lower value
[19] = locus YER155C, strain BEM2, stronger effect = lower value
[20] = locus YER167W, strain BCK2, stronger effect = lower value
[21] = locus YGL078C, strain dbp3, stronger effect = lower value
[22] = locus YGL086W, strain mad1, stronger effect = lower value
[23] = locus YGL248W, strain PDE1, stronger effect = lower value
[24] = locus YGR078C, strain PAC10, stronger effect = lower value
[25] = locus YGR135W, strain pre9, stronger effect = lower value
[26] = locus YGR229C, strain SMI1, stronger effect = lower value
[27] = locus YGR252W, strain gcn5, stronger effect = lower value
[28] = locus YHR030C, strain SLT2, stronger effect = lower value
[29] = locus YHR079C, strain IRE1 (second series), stronger effect = lower value
[30] = locus YHR094C, strain hxt1, stronger effect = lower value
[31] = locus YHR129C, strain ARP1, stronger effect = lower value
[32] = locus YHR200W, strain rpn10, stronger effect = lower value
[33] = locus YIL066C, strain RNR3, stronger effect = lower value
[34] = locus YIL073C, strain SPO22, stronger effect = lower value
[35] = locus YIL125W, strain kgd1, stronger effect = lower value
[36] = locus YIR030C, strain dcg1, stronger effect = lower value
[37] = locus YJL095W, strain BCK1, stronger effect = lower value
[38] = locus YJL134W, strain LCB3, stronger effect = lower value
[39] = locus YJL168C, strain set2, stronger effect = lower value
[40] = locus YJL187C, strain SWE1 (second series), stronger effect = lower value
[41] = locus YJR043C, strain POL32, stronger effect = lower value
[42] = locus YKL009W, strain mrt4, stronger effect = lower value
[43] = locus YKL068W, stronger effect = lower value
[44] = locus YKL085W, strain MDH1 (second series), stronger effect = lower value
[45] = locus YKL085W, strain MDH1, stronger effect = lower value
[46] = locus YKR001C, strain vps1, stronger effect = lower value
[47] = locus YLR039C, strain RIC1, stronger effect = lower value
[48] = locus YLR058C, strain SHM2, stronger effect = lower value
[49] = locus YLR102C, strain apc9, stronger effect = lower value
[50] = locus YLR262C, strain YPT6, stronger effect = lower value
[51] = locus YLR268W, strain sec22, stronger effect = lower value
[52] = locus YLR330W, strain CHS5, stronger effect = lower value
[53] = locus YLR342W, strain FKS1 (second series), stronger effect = lower value
[54] = locus YLR371W, strain rom2, stronger effect = lower value
[55] = locus YLR418C, strain cdc73, stronger effect = lower value
[56] = locus YML016C, strain PPZ1, stronger effect = lower value
[57] = locus YML032C, strain rad52, stronger effect = lower value
[58] = locus YML124C, strain tub3, stronger effect = lower value
[59] = locus YMR078C, strain ctf18, stronger effect = lower value
[60] = locus YMR223W, strain ubp8, stronger effect = lower value
[61] = locus YMR307W, strain GAS1, stronger effect = lower value
[62] = locus YNL067W, strain RPL9B, stronger effect = lower value
[63] = locus YNL153C, strain GIM3, stronger effect = lower value
[64] = locus YNL233W, strain BNI4, stronger effect = lower value
[65] = locus YNL250W, strain rad50, stronger effect = lower value
[66] = locus YNL271C, strain bni1, stronger effect = lower value
[67] = locus YNL298W, strain CLA4, stronger effect = lower value
[68] = locus YNL307C, strain MCK1, stronger effect = lower value
[69] = locus YNR052C, strain pop2, stronger effect = lower value
[70] = locus YOL147C, strain pex11, stronger effect = lower value
[71] = locus YOR061W, strain CKA2, stronger effect = lower value
[72] = locus YOR069W, strain VPS5, stronger effect = lower value
[73] = locus YOR136W, strain idh2, stronger effect = lower value
[74] = locus YOR144C, strain elg1, stronger effect = lower value
[75] = locus YOR184W, strain ser1, stronger effect = lower value
[76] = locus YOR316C, strain cot1, stronger effect = lower value
[77] = locus YPL055C, strain LGE1, stronger effect = lower value
[78] = locus YPL241C, strain CIN2, stronger effect = lower value
[79] = locus YPR119W, strain clb2, stronger effect = lower value
[80] = locus YPR141C, strain kar3, stronger effect = lower value
[81] = locus YPR163C, strain tif3, stronger effect = lower value
[82] = locus YPR167C, strain met16, stronger effect = lower value
[83] = strain wtn01, stronger effect = lower value
[84] = locus YNL128W, strain TEP1, stronger effect = lower value
[85] = locus YNL322C, strain KRE1, stronger effect = lower value
[86] = locus YOL006C, strain TOP1, stronger effect = lower value

Measured: normalized growth

O=c1cc(CO)occ1O
inactive: [1] 1.02 | [2] 1 | [3] 1 | [4] 1.02 | [5] 1.03 | [6] 1.03 | [7] 1 | [8] 1.01 | [9] 1.03 | [10] 1.02 | [11] 1.03 | [12] 1.01 | [13] 1.04 | [14] 1.02 | [15] 1.02 | [16] 1.03 | [17] 1 | [18] 1.04 | [19] 1 | [20] 1.01 | [21] 1.03 | [22] 1 | [23] 1 | [24] 1.01 | [25] 1.05 | [26] 1.01 | [27] 1.05 | [28] 1 | [29] 1.03 | [30] 1.02 | [31] 1.01 | [32] 1.03 | [33] 1.01 | [34] 1.15 | [35] 1.02 | [36] 1.02 | [37] 1.02 | [38] 1.01 | [39] 1.04 | [40] 1.01 | [41] 1.02 | [42] 1.03 | [43] 1.01 | [44] 1.01 | [45] 1.01 | [46] 1.03 | [47] 1.04 | [48] 1 | [49] 1.02 | [50] 1.08 | [51] 1.02 | [52] 1 | [53] 1.04 | [54] 1.04 | [55] 1.06 | [56] 1 | [57] 1.04 | [58] 1.02 | [59] 1.03 | [60] 1.06 | [61] 1.07 | [62] 1.03 | [63] 1.01 | [64] 1.01 | [65] 1.05 | [66] 1.02 | [67] 1.04 | [68] 1.03 | [69] 1.01 | locus YOL012C, strain htz1 1.34 | [70] 1.03 | [71] 1.01 | [72] 1 | [73] 1.02 | [74] 1.03 | [75] 1.04 | [76] 1.01 | [77] 1.02 | [78] 1.01 | [79] 1.03 | [80] 1.01 | [81] 1.04 | [82] 1.02 | [83] 1.01

CCOC(=O)NC(=O)c1cn(Cc2cccs2)c(=O)[nH]c1=O
inactive: [1] 0.999 | [3] 1.02 | [7] 1 | [12] 1.02 | [17] 0.996 | [24] 0.993 | [26] 0.998 | [28] 1 | locus YHR087W, strain rtc3, stronger effect = lower value 1.01 | locus YJL187C, strain SWE1, stronger effect = lower value 1.01 | [41] 0.988 | locus YJR075W, strain HOC1, stronger effect = lower value 1.01 | [47] 1.01 | locus YLR058C, strain SHM2 (second series), stronger effect = lower value 1.01 | locus YLR085C, strain ARP6, stronger effect = lower value 1.03 | [50] 0.999 | locus YML094W, strain GIM5, stronger effect = lower value 1.01 | locus YMR219W, strain ESC1, stronger effect = lower value 1.01 | locus YMR263W, strain SAP30, stronger effect = lower value 1.01 | [84] 0.984 | [63] 0.983 | locus YNL298W, strain CLA4 (second series), stronger effect = lower value 1.02 | [85] 1 | locus YNR030W, strain Alg12, stronger effect = lower value 1.01 | [86] 0.997 | [77] 1.06 | [78] 1.02 | locus YPR135W, strain CTF4, stronger effect = lower value 0.96

COC(=O)/C(C)=C\CC12OC(C)(C)C3CC(C=C4C(=O)c5c(O)c6c(c(CCC(C)(C)Cl)c5OC431)OC1(C)CCC(=C(C)C)C6C1)C2=O (stereo not drawn)
inactive: [2] 0.981 | [3] 1.02 | [4] 0.997 | [5] 1.01 | [6] 0.994 | [7] 0.999 | [8] 0.976 | [9] 1.01 | [10] 0.985 | [11] 0.992 | [12] 1.02 | [13] 1.01 | [14] 0.985 | [15] 1.01 | [16] 0.961 | [18] 1.02 | [19] 1.01 | [20] 1.01 | [21] 0.994 | [22] 0.962 | [23] 0.98 | [25] 0.982 | [27] 0.919 | [28] 1.02 | [29] 1 | [30] 1 | [31] 1.01 | [32] 0.984 | [33] 1.01 | [34] 0.987 | [35] 0.985 | [36] 1.01 | [37] 0.959 | [38] 1.03 | [39] 1.01 | [40] 0.986 | [41] 1.02 | [42] 0.979 | [43] 0.999 | [44] 0.997 | [45] 0.997 | [46] 0.952 | [47] 0.957 | [48] 1 | [49] 1.01 | [50] 0.946 | [51] 0.975 | [52] 1.01 | [53] 0.957 | [54] 1.02 | [56] 1.01 | [57] 0.988 | [58] 1.02 | [59] 1 | [60] 0.985 | [61] 0.955 | [62] 1.02 | [84] 1.04 | [63] 1 | [64] 0.993 | [65] 1.01 | [66] 1.01 | [67] 1.01 | [68] 0.981 | [85] 1.03 | [69] 0.989 | [86] 1.06 | locus YOL012C, strain htz1 0.7 | [70] 1 | [71] 0.999 | [72] 1.02 | [73] 0.987 | [74] 1 | [75] 0.977 | [76] 0.999 | [79] 1.01 | [80] 1.02 | [81] 1 | [82] 0.982 | [83] 0.969
active: [55] 0.834
